PLCg1 inh – PLC-gamma1 (human) inhibition, primary screen. hit rate 0.84% among 370,000. purified PLC-gamma1, fluorogenic substrate, fluorescence. P19174. AID 720700. inhibition, % at 12.2 µM; in the data active = inhibition above about 9.5%
MsrA inh – inhibits bovine methionine sulfoxide reductase A | purified bovine MsrA, absorbance read-out | inhibition, % at 15.5 µM | hit rate 0.75% among 360,000;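 also: 0% = vehicle wells with enzyme and 100% = reference inhibitor wells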
PLCb3 inh – inhibitors of human phospholipase C beta3. Q01970. inhibition, % at 12.2 µM. Purified PLC-beta3, fluorogenic substrate, fluorescence. hit rate 0.18% among 370,000; in the data active = inhibition above about 11%;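 also: 0% = median of compound wells on plate and 100% = full blocker control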
Target sequence (Q01970 whole entry, looked up): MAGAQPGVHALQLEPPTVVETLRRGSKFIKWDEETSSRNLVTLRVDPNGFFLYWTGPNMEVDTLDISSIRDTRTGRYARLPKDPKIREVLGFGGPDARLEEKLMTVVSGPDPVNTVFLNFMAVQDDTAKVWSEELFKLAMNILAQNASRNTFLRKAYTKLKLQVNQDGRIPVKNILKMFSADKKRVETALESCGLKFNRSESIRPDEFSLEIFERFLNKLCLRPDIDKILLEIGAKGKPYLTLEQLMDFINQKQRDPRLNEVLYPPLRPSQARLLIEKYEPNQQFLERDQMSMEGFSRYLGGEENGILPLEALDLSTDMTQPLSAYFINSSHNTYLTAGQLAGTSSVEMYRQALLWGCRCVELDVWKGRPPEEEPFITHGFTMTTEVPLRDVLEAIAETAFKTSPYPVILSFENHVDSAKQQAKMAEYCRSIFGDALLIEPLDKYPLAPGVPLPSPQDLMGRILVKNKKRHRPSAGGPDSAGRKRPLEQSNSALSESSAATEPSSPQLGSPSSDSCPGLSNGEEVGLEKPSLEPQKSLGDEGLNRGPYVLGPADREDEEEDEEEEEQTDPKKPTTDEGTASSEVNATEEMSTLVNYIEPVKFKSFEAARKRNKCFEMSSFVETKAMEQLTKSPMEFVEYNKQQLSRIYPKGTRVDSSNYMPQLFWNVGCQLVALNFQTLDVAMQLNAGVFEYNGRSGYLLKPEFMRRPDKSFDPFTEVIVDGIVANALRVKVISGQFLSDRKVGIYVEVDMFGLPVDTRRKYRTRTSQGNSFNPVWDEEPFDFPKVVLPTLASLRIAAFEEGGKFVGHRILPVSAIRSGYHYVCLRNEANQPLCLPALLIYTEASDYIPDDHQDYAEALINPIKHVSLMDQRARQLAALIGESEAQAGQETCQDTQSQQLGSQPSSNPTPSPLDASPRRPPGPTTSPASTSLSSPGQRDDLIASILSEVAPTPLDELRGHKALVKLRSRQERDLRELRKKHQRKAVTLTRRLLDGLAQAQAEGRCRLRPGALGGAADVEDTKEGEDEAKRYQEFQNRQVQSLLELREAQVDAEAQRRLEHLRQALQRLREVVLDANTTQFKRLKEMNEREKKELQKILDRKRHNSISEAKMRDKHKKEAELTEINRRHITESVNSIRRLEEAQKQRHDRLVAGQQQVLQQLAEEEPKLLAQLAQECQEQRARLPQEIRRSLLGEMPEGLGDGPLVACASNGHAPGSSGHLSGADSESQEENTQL
MsrA act – activators of bovine methionine sulfoxide reductase A; hit rate 0.3% among 360,000; activation, % at 10.6 µM; purified bovine MsrA, absorbance read-out; in the data active = activation above about 7.5%;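 also: 0% = vehicle and 100% = reference activator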
MsrA inh confirm – bovine MsrA inhibition, confirmed. inhibition, % at 15.5 µM. purified bovine MsrA, absorbance read-out. AID 651822. hit rate 41% among 2,300. shares compounds with MsrA inh;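 also: coupled to thioredoxin reductase with NADPH and selenocystamine and DMSO as substrate; 0% = vehicle only and 100% = full effect of reference inhibitor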
Numbers without * were called inactive; i = inactive; · = no result shown. The list is not random: actives were taken first. Their share in the collection is about 1.9%. Rule as the data show it, unless noted: active = inhibition above about 4.5%; inactive = the rest.

SMILES	PLCg1 inh	MsrA inh	PLCb3 inh	MsrA act	MsrA inh confirm
O=C(NCCc1ccccc1)c1ccc(=O)oc1	1.3	8.2*	1.3	-15.5	8.0*
O=C(O)CCSC1CC(=O)N(c2ccccc2)C1=O (stereo unspecified)	1.2	0.0	-3.8	-0.2	·
CNS(=O)(=O)c1cccc(C(=O)OCC(=O)Nc2ccc(OC)cc2[N+](=O)[O-])c1	-1.4	6.0*	-0.1	-4.3	1.3
N#C/C(C(=O)N1CCOCC1)=C1\Nc2ccccc2S1	2.2	7.9*	0.4	-7.2	5.7*
Cc1nnc(N/N=C/c2ccc(-c3ccccc3F)o2)n1N	-16.3	6.1*	-26.1	1.4	6.0*
O=C(c1ccc2c(=O)n(C3CCCC3)c(=S)[nH]c2c1)N1CCN(C2CCCCC2)CC1	0.5	-0.2	4.4	-2.6	·
CCN(CC)c1ccc(C=Nc2ccc(C)cc2)c(O)c1	-37.0	6.9*	-47.1	-1.8	6.3*
COc1cc(OC)cc(-c2c(C#Cc3ccsc3)c3cc(-c4cccc5[nH]cc(C=O)c45)ccc3n2C)c1	-63.5	4.9*	-111.6	-11.4	3.0
CCOC(=O)C(C)Sc1nnc(NC(=O)c2ccc3c(c2)OCO3)s1 (stereo unspecified)	-6.0	5.1*	-7.4	-5.1	1.6
COC(=O)C1=C(C)N(Cc2ccc(F)cc2)C(=S)NC1c1cccc(Br)c1 (stereo unspecified)	3.5	1.0	-3.4	·	·
COC(=O)[C@]12C[C@H](CC(=O)NCc3ccccc3)C(=O)N(CCC3=CCCCC3)C1=C[C@H](C1CCCC1)O[C@@H]2C	1.6	·	3.2	·	·
Cc1ccc(/C(CSc2nccn2-c2ncc(C(F)(F)F)cc2Cl)=N\O)cc1	4.5	8.6*	1.6	1.1	0.2
NS(=O)(=O)c1cc(C(=O)OCC(=O)Nc2ccccc2[N+](=O)[O-])ccc1Cl	0.7	12.5*	0.1	-5.4	6.0*
COC(=O)c1cc2c(c3c4cc(F)ccc4n(S(=O)(=O)c4ccc(OC)cc4)c13)C(=O)N(C)C2	-15.4	0.3	-21.4	·	·
OC(COc1ccc(Cl)cc1)CN1CCCCC1 (stereo unspecified)	-2.5	1.1	0.1	-0.1	·
COC(=O)C1=C(C)NC(C)=C(C(=O)OC)C(N2C(=O)CCC2=O)C1 (stereo unspecified)	1.9	0.6	0.9	·	·
O=C1CC(C(=O)Nc2ccc(F)cc2)S/C(=N\N=C\c2ccco2)N1 (stereo unspecified)	0.8	6.3*	0.6	-4.9	5.0*
O=[N+]([O-])c1ccccc1S(=O)(=O)Nc1ccc(-c2ccc(N3CCCC3)nn2)cc1	-1.2	5.0*	-1.2	-3.4	1.6
N#C/C(=C\C=C\c1ccccc1)C(=O)NCc1cccnc1	-4.3	7.6*	-11.2	-4.5	6.8*
O=C(Cc1ccc(NC(=O)C2CCN(C(=O)C3CC3)CC2)cc1)Nc1ccc(C(=O)N2CCOCC2)cc1	0.2	0.4	-1.7	-8.1	·
CN(C)/C=C1\N=C(c2ccc(Cl)cc2Cl)OC1=O	3.5	1.5	-3.6	-2.2	·
CCCC(=O)Nc1ccc(C(=O)Nc2nnc(COC)s2)cc1	4.3	0.1	-1.7	-0.9	·
Fc1ccc(/C=C/c2nnc(-c3cccs3)o2)cc1	-22.0	5.2*	-36.5	-5.1	2.4
C/C(=N\Nc1cccc(C(=O)O)c1)c1cc2ccccc2o1	-5.8	5.5*	-7.2	-5.7	2.9
COc1ccc(N(CC(=O)Nc2ccc(C)cc2C)S(=O)(=O)c2c(C)n[nH]c2C)cc1	3.8	-0.8	-2.7	-5.0	·
SMILES	PLCg1 inh	MsrA inh	PLCb3 inh	MsrA act	MsrA inh confirm
Oc1ccc(-c2cnc(-c3ccc(O)cc3)nc2)cc1	-28.0	1.1	-48.9	-1.2	·
Cc1c(C(=O)O)cccc1-n1c(C)cc(/C=N/Nc2ccc([N+](=O)[O-])cn2)c1C	-10.7	0.9	-14.3	-0.3	·
CCCCNC(=O)COC(=O)CCC(=O)c1ccc(F)cc1	5.7	-0.8	4.1	4.5	·
CCSc1nnc(NC(=O)c2cccs2)s1	-19.3	5.2*	-27.4	-3.1	3.0
CCn1cc(/C=C(\NC(=O)c2cc(OC)c(OC)c(OC)c2)C(=O)NCCCN2CCOCC2)c2ccccc21	-0.9	1.8	-9.4	-2.1	·
CCCC(=O)N1CCC[C@]2(CC[C@@H](CCC(=O)OCC)O2)C1	-2.4	·	-0.2	·	·
CC(C)OC(=O)/C(=C/c1ccc2c(c1)c1ccccc1n2C)NC(=O)c1ccccc1	-74.0	4.8*	-74.5	-12.8	2.5
O=C(O)c1cccc(NS(=O)(=O)c2ccc3c(c2)C(=O)c2ccccc2C3=O)c1	-2.5	32.6*	-7.9	-1.9	25.4*
Cc1cc2ccccn2c1C(=O)Nc1ccccc1	-47.8	5.1*	-51.4	-5.1	1.8
O=C(Nc1cccc(C(=O)N2CCOCC2)c1)c1ccccc1	-2.4	-0.3	1.8	1.0	·
C[C@H](NC(=O)c1ccco1)C(=O)NNC(=O)c1ccc(F)cc1	-3.5	0.8	0.6	-1.7	·
CC1Cc2ccccc2N1C(=O)c1cnc2sccn2c1=O (stereo unspecified)	0.9	5.4*	0.9	-8.7	3.6
COc1cc(C(=O)N/C(=C\c2cn(C)c3ccccc23)C(=O)NCCN2CCOCC2)cc(OC)c1OC	-6.1	5.3*	-17.0	-5.7	3.7
C=CCCN1[C@@H](Cc2ccccc2)COc2ccccc2S1(=O)=O	-0.3	0.3	-2.5	·	·
COc1cc(/C=N/Nc2ncnc3sc4c(c23)CCC4)ccc1O	-8.4	5.5*	-9.7	-9.3	4.1
CC(C)NC(=O)CSc1ccccc1C(=O)N1CCN(S(=O)(=O)/C=C/c2ccccc2)CC1	0.6	0.8	-9.5	-3.7	·
Cc1ccc2nc(-c3ccc(NC(=O)CN4C(=O)NC(C)(c5ccc(OC(F)F)cc5)C4=O)cc3)sc2c1 (stereo unspecified)	-32.4	4.7*	-43.6	-5.7	3.3
Cn1c(/C(C#N)=C/Nc2ccccn2)nc2ccccc21	-352.1	6.8*	i	-7.7	3.3
COc1cccc(-c2c(C(=O)N/N=C/c3ccco3)nnn2-c2nonc2N)c1	-4.0	4.9*	-11.0	-6.2	1.4
O=C1CC(c2ccc(F)c(Br)c2)C2=C(CCCC2=O)N1 (stereo unspecified)	0.1	-0.4	-1.4	-3.7	·
Cc1ccc(S(=O)(=O)N/N=C/c2cc(Br)ccc2O)cc1	-31.8	4.9*	-54.9	-7.5	0.3
Cc1c(C(=O)N/N=C/c2cccnc2)sc(N)c1C#N	-8.9	4.7*	-18.1	-3.2	3.2
COC1C(OC(=O)/C=C/C=C/C=C/C=C/C(=O)O)CCC2(CO2)C1C1(C)OC1CC=C(C)C (stereo unspecified) (tested in a mixture with another compound)	-3.0	8.8*	-6.6	-5.1	11.8*
CCCCCOC(=O)C(C)c1c(C)[nH]c(=S)[nH]c1=O (stereo unspecified)	0.9	12.5*	2.3	-0.7	8.8*
CCCCNC(=O)C1(C)CCN1C(=O)c1ccc(F)c(C)c1 (stereo unspecified)	7.5	-0.5	3.1	-1.9	·
SMILES	PLCg1 inh	MsrA inh	PLCb3 inh	MsrA act	MsrA inh confirm
O=C(N/N=C/c1ccc2ncccc2c1)c1ccco1	2.5	5.2*	4.8	-9.8	2.9
N#Cc1cn(-c2ccccc2)nc1-c1ccco1	-4.4	5.2*	-7.9	-6.2	3.8
COC(=O)c1c(C(=O)OC)c(-c2ccc(F)cc2)n2c1CSC2	-5.2	5.6*	-12.9	-3.2	2.0
O=C(NNC1=NS(=O)(=O)c2ccccc21)c1ccccc1	5.7	3.7	1.9	-5.6	·
N#C/C(=C\c1ccc(-c2cccc(C(F)(F)F)c2)o1)C(=O)Nn1cnnc1	-3.8	4.8*	-5.1	-7.1	2.0
Cc1c(COC(=O)NC(C)C)c(COC(=O)NC(C)C)c2n1CS(=O)(=O)C2	1.0	-0.4	1.1	·	·

Screens (PubChem)
